# T1: SFN 1-236 14-3-3 (domain begin residue: 1, domain end residue: 236), P31947
# T1 chain: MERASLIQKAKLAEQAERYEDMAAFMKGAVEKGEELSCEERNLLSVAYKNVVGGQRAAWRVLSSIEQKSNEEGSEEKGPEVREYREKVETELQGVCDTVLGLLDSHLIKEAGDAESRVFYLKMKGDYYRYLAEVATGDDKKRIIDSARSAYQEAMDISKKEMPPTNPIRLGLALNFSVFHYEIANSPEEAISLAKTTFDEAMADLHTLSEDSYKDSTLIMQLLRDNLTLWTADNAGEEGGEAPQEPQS
# T2: RXRB 298-533 Hormone_recep (domain begin residue: 298, domain end residue: 533), P28702
# T2 chain: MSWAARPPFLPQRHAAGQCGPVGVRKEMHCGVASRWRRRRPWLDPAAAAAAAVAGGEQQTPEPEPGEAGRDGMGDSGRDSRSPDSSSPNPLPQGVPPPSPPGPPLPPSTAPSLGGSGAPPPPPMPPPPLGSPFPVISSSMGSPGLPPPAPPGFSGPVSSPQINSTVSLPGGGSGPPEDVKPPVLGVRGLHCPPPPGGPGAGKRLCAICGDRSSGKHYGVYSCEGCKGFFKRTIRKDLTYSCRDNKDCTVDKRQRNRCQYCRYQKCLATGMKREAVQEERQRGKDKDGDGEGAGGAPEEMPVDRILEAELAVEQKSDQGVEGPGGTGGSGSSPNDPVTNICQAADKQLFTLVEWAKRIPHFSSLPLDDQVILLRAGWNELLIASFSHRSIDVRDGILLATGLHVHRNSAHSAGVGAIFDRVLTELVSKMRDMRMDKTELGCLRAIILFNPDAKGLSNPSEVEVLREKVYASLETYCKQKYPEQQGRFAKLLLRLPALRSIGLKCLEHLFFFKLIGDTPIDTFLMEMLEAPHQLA
# T3: RARG 183-417 Hormone_recep (domain begin residue: 183, domain end residue: 417), P13631
# T3 chain: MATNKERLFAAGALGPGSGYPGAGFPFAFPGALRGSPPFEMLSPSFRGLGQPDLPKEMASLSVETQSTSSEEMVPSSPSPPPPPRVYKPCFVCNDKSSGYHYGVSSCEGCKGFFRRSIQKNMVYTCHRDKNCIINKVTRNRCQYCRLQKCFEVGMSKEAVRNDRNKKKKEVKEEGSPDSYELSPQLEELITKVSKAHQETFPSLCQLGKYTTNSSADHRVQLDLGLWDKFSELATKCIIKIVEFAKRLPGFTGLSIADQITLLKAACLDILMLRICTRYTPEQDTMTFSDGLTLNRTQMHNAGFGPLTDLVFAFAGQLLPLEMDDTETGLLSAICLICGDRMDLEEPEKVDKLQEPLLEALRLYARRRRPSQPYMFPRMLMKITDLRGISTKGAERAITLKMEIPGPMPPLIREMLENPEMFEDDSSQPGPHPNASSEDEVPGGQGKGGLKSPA
# T4: S100A11 5-105 S_100+EF-hand_1 (domain begin residue: 5, domain end residue: 105), P31949
# T4 chain: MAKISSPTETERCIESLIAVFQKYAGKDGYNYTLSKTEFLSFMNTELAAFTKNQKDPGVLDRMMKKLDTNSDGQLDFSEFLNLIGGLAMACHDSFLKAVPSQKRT
# T5: RBM17 298-401 RRM_1 (domain begin residue: 298, domain end residue: 401), Q96I25
# T5 chain: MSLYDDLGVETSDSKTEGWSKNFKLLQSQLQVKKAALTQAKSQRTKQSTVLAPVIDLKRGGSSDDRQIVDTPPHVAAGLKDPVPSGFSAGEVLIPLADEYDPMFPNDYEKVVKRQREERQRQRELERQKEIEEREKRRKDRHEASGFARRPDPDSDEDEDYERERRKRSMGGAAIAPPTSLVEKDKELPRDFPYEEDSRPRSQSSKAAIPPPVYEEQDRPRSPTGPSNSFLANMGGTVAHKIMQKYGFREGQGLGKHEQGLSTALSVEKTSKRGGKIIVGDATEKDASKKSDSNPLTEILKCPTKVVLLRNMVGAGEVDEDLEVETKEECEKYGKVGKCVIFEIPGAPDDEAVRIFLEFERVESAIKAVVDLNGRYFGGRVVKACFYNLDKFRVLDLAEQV
# T6: RORB 212-470 Hormone_recep (domain begin residue: 212, domain end residue: 470), Q92753
# T6 chain: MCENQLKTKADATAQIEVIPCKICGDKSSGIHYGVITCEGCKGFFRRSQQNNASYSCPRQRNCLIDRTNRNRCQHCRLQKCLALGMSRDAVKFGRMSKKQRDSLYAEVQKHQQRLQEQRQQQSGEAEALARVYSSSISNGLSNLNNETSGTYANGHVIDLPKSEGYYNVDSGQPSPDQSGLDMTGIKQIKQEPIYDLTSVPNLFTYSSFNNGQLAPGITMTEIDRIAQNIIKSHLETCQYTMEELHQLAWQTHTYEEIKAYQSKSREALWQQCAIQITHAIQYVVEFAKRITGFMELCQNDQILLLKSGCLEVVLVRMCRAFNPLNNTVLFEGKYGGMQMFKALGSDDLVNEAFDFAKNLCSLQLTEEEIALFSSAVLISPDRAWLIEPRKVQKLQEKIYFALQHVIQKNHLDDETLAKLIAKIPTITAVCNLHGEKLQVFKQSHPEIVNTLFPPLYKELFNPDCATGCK
# T7: RARA 175-421 Hormone_recep (domain begin residue: 175, domain end residue: 421), P10276
# T7 chain: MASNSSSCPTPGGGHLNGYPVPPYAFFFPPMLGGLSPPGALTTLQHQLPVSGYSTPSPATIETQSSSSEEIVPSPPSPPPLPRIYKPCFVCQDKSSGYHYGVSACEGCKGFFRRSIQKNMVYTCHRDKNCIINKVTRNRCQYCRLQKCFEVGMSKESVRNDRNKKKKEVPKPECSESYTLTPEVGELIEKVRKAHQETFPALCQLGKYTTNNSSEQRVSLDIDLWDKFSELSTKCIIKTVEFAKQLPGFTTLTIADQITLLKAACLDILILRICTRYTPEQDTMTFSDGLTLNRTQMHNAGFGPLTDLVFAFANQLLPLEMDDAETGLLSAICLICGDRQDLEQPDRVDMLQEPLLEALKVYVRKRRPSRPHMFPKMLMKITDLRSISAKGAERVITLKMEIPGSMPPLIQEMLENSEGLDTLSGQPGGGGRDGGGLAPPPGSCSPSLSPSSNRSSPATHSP
# Tests used:
# Assay in all cases: phage ELISA signal ratio (GST-PRM binding over GST background); higher = stronger binding of peptide-phage to the PRM
# [1] = target: RPA1 2-121 Rep-A_N (domain begin residue: 2, domain end residue: 121), P27694
# In short: (§1)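 Each value is the phage ELISA signal on the glutathione S-transferase (GST)-domain fusion divided by the signal on GST alone. Human peptide recognition domains were expressed in 96-well plates, fused to the C-terminus of GST, and selected against an M13 phage library carrying randomized, cysteine-free, glycine-flanked hexadecapeptides on the gene-8 major coat protein. After five selection rounds, approximately 48 individual clones from rounds 4 and 5 were tested by phage ELISA, and positive clones were sequenced.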
# [2] = target: T1, SFN 1-236 14-3-3 (domain begin residue: …
# In short: as §1
# [3] = target: T2, RXRB 298-533 Hormone_recep (domain …
# In short: as §1
# [4] = target: T3, RARG 183-417 Hormone_recep (domain …
# In short: as §1
# [5] = target: SETD1A 2-220 RRM_1 (domain begin residue: 2, domain end residue: 220), O15047
# In short: as §1
# [6] = target: T4, S100A11 5-105 S_100+EF-hand_1 (domain …
# In short: as §1
# [7] = target: T5, RBM17 298-401 RRM_1 (domain begin …
# In short: as §1
# [8] = target: RPA2 202-270 RPA_C (domain begin residue: 202, domain end residue: 270), P15927
# In short: as §1
# [9] = target: RBBP5 2-538 WD40 (domain begin residue: 2, domain end residue: 538), Q15291
# In short: as §1
# [10] = target: T6, RORB 212-470 Hormone_recep (domain …
# In short: as §1
# [11] = target: T7, RARA 175-421 Hormone_recep (domain …
# In short: as §1
# Chain of RPA1 2-121 Rep-A_N (domain begin residue: 2, domain end residue: 121), P27694 (P27694 whole entry, the tested form may be a part): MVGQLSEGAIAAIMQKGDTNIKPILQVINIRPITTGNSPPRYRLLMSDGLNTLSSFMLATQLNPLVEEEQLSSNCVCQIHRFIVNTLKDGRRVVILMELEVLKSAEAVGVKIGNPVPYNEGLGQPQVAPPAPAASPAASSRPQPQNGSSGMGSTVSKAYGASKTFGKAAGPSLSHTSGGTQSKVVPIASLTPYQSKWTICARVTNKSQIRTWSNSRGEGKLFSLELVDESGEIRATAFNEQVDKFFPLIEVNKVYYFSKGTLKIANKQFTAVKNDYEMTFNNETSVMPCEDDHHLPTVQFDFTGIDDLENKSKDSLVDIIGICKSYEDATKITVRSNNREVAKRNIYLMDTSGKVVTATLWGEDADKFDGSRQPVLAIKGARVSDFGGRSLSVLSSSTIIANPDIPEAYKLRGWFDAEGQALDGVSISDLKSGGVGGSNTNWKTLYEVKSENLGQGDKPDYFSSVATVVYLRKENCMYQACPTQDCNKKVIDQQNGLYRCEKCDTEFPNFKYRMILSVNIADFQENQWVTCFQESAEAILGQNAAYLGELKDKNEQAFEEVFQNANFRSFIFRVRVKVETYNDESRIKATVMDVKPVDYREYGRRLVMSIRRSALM
# Chain of RBBP5 2-538 WD40 (domain begin residue: 2, domain end residue: 538), Q15291 (Q15291 whole entry): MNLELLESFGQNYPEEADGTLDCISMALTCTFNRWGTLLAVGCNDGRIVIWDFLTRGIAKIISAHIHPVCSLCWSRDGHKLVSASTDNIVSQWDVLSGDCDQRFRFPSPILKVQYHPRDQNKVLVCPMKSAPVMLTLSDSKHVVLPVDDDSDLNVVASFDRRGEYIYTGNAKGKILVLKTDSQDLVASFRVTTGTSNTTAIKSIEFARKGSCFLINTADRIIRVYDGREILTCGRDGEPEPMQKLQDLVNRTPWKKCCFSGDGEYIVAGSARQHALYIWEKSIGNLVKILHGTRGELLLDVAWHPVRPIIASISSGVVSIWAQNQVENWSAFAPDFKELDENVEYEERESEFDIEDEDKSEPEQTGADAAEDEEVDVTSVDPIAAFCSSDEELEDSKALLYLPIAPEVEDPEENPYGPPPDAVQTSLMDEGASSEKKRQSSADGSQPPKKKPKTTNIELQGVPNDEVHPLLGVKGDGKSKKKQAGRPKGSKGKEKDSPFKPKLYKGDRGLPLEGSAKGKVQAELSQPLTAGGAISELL
# Chain of SETD1A 2-220 RRM_1 (domain begin residue: 2, domain end residue: 220), O15047 (O15047 whole entry): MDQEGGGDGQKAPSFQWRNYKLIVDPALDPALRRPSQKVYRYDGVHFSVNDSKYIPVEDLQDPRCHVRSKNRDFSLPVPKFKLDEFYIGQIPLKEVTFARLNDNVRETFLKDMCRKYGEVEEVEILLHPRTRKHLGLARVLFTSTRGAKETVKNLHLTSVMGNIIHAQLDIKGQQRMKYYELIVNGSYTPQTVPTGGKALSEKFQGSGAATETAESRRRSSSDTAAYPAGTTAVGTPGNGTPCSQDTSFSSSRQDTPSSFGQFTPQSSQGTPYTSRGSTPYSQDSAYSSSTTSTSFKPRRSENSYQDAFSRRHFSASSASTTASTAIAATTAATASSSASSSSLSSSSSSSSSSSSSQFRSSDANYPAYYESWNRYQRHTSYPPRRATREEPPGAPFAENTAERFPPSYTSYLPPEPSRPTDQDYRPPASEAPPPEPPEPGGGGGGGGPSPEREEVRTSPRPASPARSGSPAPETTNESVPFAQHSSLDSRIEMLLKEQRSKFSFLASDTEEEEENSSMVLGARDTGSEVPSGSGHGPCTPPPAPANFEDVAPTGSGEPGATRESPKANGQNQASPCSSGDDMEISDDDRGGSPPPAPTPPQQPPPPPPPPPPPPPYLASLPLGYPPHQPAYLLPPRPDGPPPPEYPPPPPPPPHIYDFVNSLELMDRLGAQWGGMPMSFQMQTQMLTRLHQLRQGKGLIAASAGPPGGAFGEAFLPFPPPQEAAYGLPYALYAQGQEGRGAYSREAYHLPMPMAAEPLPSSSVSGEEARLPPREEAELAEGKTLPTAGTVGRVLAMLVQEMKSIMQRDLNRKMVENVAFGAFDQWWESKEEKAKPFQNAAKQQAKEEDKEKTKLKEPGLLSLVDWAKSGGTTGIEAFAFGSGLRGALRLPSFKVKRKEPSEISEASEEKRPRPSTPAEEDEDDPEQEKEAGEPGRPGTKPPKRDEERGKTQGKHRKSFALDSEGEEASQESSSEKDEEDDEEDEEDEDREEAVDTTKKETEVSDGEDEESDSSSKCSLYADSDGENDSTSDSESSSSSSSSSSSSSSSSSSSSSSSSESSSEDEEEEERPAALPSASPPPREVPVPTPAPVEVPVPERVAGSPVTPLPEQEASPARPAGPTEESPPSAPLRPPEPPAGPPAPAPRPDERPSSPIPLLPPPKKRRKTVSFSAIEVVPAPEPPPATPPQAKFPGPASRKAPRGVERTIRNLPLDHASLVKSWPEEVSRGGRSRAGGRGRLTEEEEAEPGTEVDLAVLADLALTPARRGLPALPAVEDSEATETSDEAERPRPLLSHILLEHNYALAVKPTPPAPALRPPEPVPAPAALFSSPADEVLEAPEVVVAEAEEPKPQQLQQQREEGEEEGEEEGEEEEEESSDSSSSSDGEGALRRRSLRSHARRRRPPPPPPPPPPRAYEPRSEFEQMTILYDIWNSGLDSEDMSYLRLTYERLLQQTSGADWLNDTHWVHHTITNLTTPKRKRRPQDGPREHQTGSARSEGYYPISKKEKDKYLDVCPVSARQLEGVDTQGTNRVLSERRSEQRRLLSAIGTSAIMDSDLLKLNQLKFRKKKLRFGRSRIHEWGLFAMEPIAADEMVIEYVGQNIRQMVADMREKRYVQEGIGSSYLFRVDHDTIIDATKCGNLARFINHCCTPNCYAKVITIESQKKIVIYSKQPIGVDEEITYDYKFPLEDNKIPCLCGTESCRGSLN
# Chain of RPA2 202-270 RPA_C (domain begin residue: 202, domain end residue: 270), P15927 (P15927 whole entry): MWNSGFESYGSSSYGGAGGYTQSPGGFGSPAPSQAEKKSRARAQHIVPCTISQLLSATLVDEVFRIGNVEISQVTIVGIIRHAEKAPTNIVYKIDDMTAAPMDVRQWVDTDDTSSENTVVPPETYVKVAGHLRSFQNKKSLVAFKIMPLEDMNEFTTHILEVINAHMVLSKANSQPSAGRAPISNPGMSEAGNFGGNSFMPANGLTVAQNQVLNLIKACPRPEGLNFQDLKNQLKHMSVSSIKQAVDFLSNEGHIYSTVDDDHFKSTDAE
binder,measurement,setting,value
YIHDWEMFEHWENLWG,phage ELISA signal ratio,[1],9.27
DWVLYKEWVPQWPHNF,phage ELISA signal ratio,[2],17.1
MWGGEDDLVQAWLEQF,phage ELISA signal ratio,[1],9.46
LDHMNWPEHDWLWATM,phage ELISA signal ratio,[3],16.1
PYGPFKSFEYMDIQRT,phage ELISA signal ratio,[4],26.7
HMAWDVIWDNIYLADS,phage ELISA signal ratio,[5],4.42
IEQAELIWMEYKKQTK,phage ELISA signal ratio,[3],6.73
YWTWDDFQEMFLRLER,phage ELISA signal ratio,[6],4.97
WELSDYTLIQAYDQIM,phage ELISA signal ratio,[1],13.8
AQMAPRWDQMQPVMVE,phage ELISA signal ratio,[7],5.16
VWEDWTYMEDWEMMVF,phage ELISA signal ratio,[1],14.3
YRWDRQPSQEAVSSKY,phage ELISA signal ratio,[7],4.04
YIQDWEMMDVWNTLVG,phage ELISA signal ratio,[1],18
WQWNGVWPDIIWVQVE,phage ELISA signal ratio,[8],7.24
IFYWDFESQTWTMSAP,phage ELISA signal ratio,[9],3.49
ESNEMWEWVMNQAHVW,phage ELISA signal ratio,[3],11.2
MEQWWHGEDIMWHWWE,phage ELISA signal ratio,[6],3.64
YNFPMDWDQIPITWPQ,phage ELISA signal ratio,[5],6.17
QIEYWNSMEQTWVQSQ,phage ELISA signal ratio,[9],9.82
WEHHGWWTFWEEAPEQ,phage ELISA signal ratio,[10],4.7
YPEHQWLEQHMFQTVQ,phage ELISA signal ratio,[3],14.3
SQIQRYIDEAMTHQST,phage ELISA signal ratio,[11],13.4
YYVLDSEMETIWQSIL,phage ELISA signal ratio,[1],15.3
TDMEYWEPFTDEELSM,phage ELISA signal ratio,[1],10
YVTDLEMIETWNKFIN,phage ELISA signal ratio,[1],16.4
TPTDTAESIWEMYKKM,phage ELISA signal ratio,[3],28
EEMPWYFIEDWEMEMY,phage ELISA signal ratio,[1],10.6
VSWWDDGLVYDWMSEF,phage ELISA signal ratio,[1],16.5
EVEDMQWLEENWLVFW,phage ELISA signal ratio,[1],12

# Source: the supplement of paper PMC7724964
